Reference: PubChem BioAssay (NCI)
The panel holds about 79,000 compounds, 15% with a hit somewhere; the sample as a whole holds those more often. Active and inactive are the calls of the source. No stated cut-off is given here; in the data, active means growth inhibition above about 70%; inactive means the rest.

Assay: NCI Yeast Anticancer Drug Screen. Data for the rad18 strain (AID 177)
Conditions: S. cerevisiae rad18 mutant growth inhibition, active compounds read high
Method: Growth inhibition of yeast strains with defined genetic alterations is measured as a screen for potential anti-cancer activity. Selected strains with alterations in DNA damage repair or cell cycle control were exposed to compounds and growth inhibition was measured relative to vehicle treated controls. The strain used in this assay is rad18

Measured: growth inhibition

O=C1NC(c2cccc(OCc3ccccc3)c2)Nc2ccccc21 (stereo not given)
inactive: at 1.2 µM -6% | at 3.7 µM -18% | at 11.0 µM -26% | at 33.0 µM -21% | at 100.0 µM -37%

CC(C)OC(=O)NNc1cc(Cl)ccc1Cl
inactive: at 1.2 µM 2% | at 3.7 µM 69% | at 11.0 µM 69% | at 33.0 µM 62%
active: at 100.0 µM 86%

O=C1c2ccccc2C(=O)c2sc(Nc3ccccc3Cl)nc21
active: at 11.0 µM 83% | at 33.0 µM 99% | at 100.0 µM 97%
inactive: at 1.2 µM -14% | at 3.7 µM 25%

O=C(O)c1ccc2cc(Cl)c3ccccc3c2c1
inactive: at 1.2 µM 2% | at 3.7 µM 3% | at 11.0 µM 19% | at 33.0 µM 39% | at 100.0 µM 55%

CC(C)OP(=O)(OC(C)C)C(=NCCO)NNc1ccc([N+](=O)[O-])cc1
inactive: at 1.2 µM 20% | at 3.7 µM 0% | at 11.0 µM 13% | at 33.0 µM 54%
active: at 100.0 µM 91%

CC/C(=C(\c1ccccc1)c1ccc(OCC[N+](C)(C)C)cc1)c1ccccc1
active: at 3.7 µM 86% | at 11.0 µM 99% | at 33.0 µM 99% | at 100.0 µM 99%
inactive: at 1.2 µM 3%

CCCCCCCCCCCCOCCOCCOCC(N)=O
active: at 33.0 µM 97% | at 100.0 µM 95%
inactive: at 1.2 µM -18% | at 3.7 µM -31% | at 11.0 µM -18%

CC(C)CCC[C@@H](C)[C@H]1CC[C@H]2[C@@H]3CC[C@H]4C[C@H](N)CC[C@]4(C)[C@H]3CC[C@]12C
inactive: at 1.2 µM -1% | at 3.7 µM 0% | at 11.0 µM 3% | at 33.0 µM -6% | at 100.0 µM 3%
